Source: PubChem
The list is not random: actives were taken first. Their share in the collection is about 1.1%.
Apoferritin bind = candidate novel general anesthetic via apoferritin binding; apoferritin/1-aminoanthracene competitive binding, fluorescence; Potency, µM (doses to about 77.5 µM), without a hit: at the top dose activity change, negative = displacement, hits mostly inhibitors; hit rate 0.074% among 350,000; also: % is scaled to controls: 0 for no effect and ±100 for the full control effect; nearly all actives have a fitted effect of over 20% in size
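Read-out: endpoint 1-AMA fluorescence, excitation 380 nm and emission 535 nm, after compounds sit 10 min at room temperature with 10 uM horse-spleen apoferritin in 50% saturated 1-AMA/PBS. Values come from four-parameter Hill fits.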
Glioma ERSR ind = ER stress response induction in glioma. U87-MG GRP78 promoter luciferase reporter, 16 h. Potency, µM, inactives show at the top dose activation, actives largely listed as activators. hit rate 0.02% among 420,000; also: series mostly up to about 76 µM; % of control where 0% means no effect; nearly all actives have a fitted effect of over 35% in size
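ERSR induction read as luciferase luminescence (Bright-Glo, 10 min at room temperature) in stably transfected human U87-MG glioma cells exposed to compounds for 16 h, using GRP78 as sensor.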
12-LOX inh = blocks human arachidonate 12S-lipoxygenase. P18054. Potency, µM (highest dose often 108 µM), for inactives: top-dose activity change, negative = inhibition, actives largely listed as inhibitors. purified 12hLO, xylenol orange hydroperoxide absorbance. hit rate 1.1% among 580,000; also: % is scaled to controls: 0 for no effect and ±100 for the full control effect
Target sequence (P18054 whole entry, looked up): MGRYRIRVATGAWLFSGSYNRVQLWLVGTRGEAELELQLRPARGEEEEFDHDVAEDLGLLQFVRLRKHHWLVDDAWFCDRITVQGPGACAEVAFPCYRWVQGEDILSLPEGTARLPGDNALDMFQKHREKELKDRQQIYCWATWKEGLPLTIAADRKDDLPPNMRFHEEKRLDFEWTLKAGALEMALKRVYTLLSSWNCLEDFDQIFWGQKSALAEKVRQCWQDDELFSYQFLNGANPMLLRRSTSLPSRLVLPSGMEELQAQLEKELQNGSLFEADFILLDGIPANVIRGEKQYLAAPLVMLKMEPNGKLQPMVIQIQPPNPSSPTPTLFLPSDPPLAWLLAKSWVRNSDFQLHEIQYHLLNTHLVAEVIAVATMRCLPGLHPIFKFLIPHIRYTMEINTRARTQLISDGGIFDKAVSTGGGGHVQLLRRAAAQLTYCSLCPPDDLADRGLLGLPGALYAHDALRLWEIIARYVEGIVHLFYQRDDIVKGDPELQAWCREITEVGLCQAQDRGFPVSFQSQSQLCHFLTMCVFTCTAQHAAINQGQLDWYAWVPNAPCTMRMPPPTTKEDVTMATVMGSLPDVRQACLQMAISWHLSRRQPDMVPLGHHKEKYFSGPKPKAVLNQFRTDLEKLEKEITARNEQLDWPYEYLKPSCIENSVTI
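Purified human 12hLO at 150 nM in 25 mM Hepes, 0.01% Triton X-100, pH 7.0, preincubated 15 min at room temperature with compound. Reaction started with 40 uM arachidonic acid, 30 min at room temperature. Hydroperoxide measured by Fe-xylenol orange, 573/405 nm absorbance ratio.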
Chronic BCR inh = inhibitors of chronic active B-cell receptor signaling. AID 493014. ABC-DLBCL IkBa-CBG/CBR reporter, luminescence ratio, 4 h. Potency, µM (series often up to 46.1 µM), inactives show at the highest dose activity change, negative = inhibition, most hits filed as inhibitors. hit rate 0.05% among 340,000; active = well fitted inhibition curve with a large enough effect in the signal ratio, with a control signal flat, not every such curve was filed as active; inconclusive = small, poorly fitted or top-dose-only effect, or effect the other way, or a change in a side signal; the % refers to the signal ratio;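 also: plate controls were basal doxycycline-induced cells for no effect and cells given 10 µM MG132 for full effect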
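Compounds up to 46 uM were incubated four hours with TMD8 cells whose green CBG68 luciferase is fused to IkappaBalpha; red CBR luminescence normalised the signal, and concentration-effect curves were fitted to fusion, red and ratio data.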
* marks the source's active call; other numbers are inactive results; ! = not confirmed by another sample; [ ] = another dose, or the depositor's remark. Unless noted, calls follow the shape of the dose curve; as a rule, active = well fitted curve in the direction sought with a large enough effect; inconclusive = small, poorly fitted or top-dose-only effect, or another doubt; inactive = no such curve, though single readings can be large; an effect the other way counts as inactive or inconclusive. Potency is read from the fitted curve at half-maximal effect.

What do the screens show for `O=C(NC(NNc1ccc([N+](=O)[O-])cc1)(C(F)(F)F)C(F)(F)F)c1ccc(Cl)cc1`?
Apoferritin bind: inconclusive; Glioma ERSR ind: -3%; 12-LOX inh: 35µM*; Chronic BCR inh: inconclusive

Results for Cc1ccc(S(=O)(=O)NN=CC=CC=NNS(=O)(=O)c2ccc(C)cc2)cc1 ?
Glioma ERSR ind: 6%; 12-LOX inh: 4µM*

What do the screens show for `COc1cc(C(=O)/C=C/c2ccc(SC)cc2)ccc1O`?
12-LOX inh: 40µM*

Results for CN(C)/C=C/C(=O)c1ccc(-c2ccc(Cl)cc2Cl)o1 ?
Apoferritin bind: inconclusive; Glioma ERSR ind: 4%; 12-LOX inh: 1.6µM*; Chronic BCR inh: inconclusive

Results for Cc1ccc(/C(C#N)=C\c2cn(C)c3ccccc23)cc1 ?
Apoferritin bind: 0%; Chronic BCR inh: inconclusive

Results for Cc1cccc(NC(=S)N/N=C2/CCCC(C)C2)c1 (configuration not stated) ?
12-LOX inh: 35µM*

Results for CCNC(=S)N/N=C/c1c(F)cccc1F ?
12-LOX inh: 4%

How did CC(Cc1cccs1)NC(=S)Nc1ccc(Cl)cc1 (configuration not stated) do in these assays?
Apoferritin bind: -6%; Glioma ERSR ind: -3%; 12-LOX inh: 40µM*; Chronic BCR inh: 14%

What do the screens show for `CCNC(=O)N1CCN(CCCC(c2ccc(F)cc2)c2ccc(F)cc2)CC1`?
Glioma ERSR ind: -5%; 12-LOX inh: 35µM*; Chronic BCR inh: inconclusive

How did CN(C(=O)COC(=O)Cc1n[nH]c(=O)c2ccccc12)C1(C#N)CCCCC1 do in these assays?
12-LOX inh: 1%

What do the screens show for `CCNC(=S)NS(=O)(=O)c1ccc(C)cc1`?
Apoferritin bind: -8%; Glioma ERSR ind: -5%; 12-LOX inh: inconclusive; Chronic BCR inh: 0%

Results for OC[C@H]1O[C@@H](n2cnc3c(NC4CCCCC4)ncnc32)[C@H](O)[C@@H]1O ?
Apoferritin bind: -11%; Glioma ERSR ind: 6%; 12-LOX inh: 7%

Results for Cc1nn(-c2ccc(C(C)C)cc2)c(C)c1[C@@H]1C=C[C@@H](NCc2cccc(C#N)c2)C1 ?
12-LOX inh: -14%[176 µM]

What do the screens show for `COc1cc(C(c2c(C(=O)O)[nH]c3ccccc23)c2c(C(=O)O)[nH]c3ccccc23)ccc1OCc1ccccc1`?
Apoferritin bind: -13%; Glioma ERSR ind: -1%; 12-LOX inh: 28µM*; Chronic BCR inh: 1%

How did CCc1c(C)sc(NC(=O)c2c(F)cccc2F)c1C#N do in these assays?
12-LOX inh: -7%

How did CC1(C)CC(=O)C2=C(C1)NC(=O)CC2c1ccsc1 (configuration not stated) do in these assays?
12-LOX inh: 24%

What do the screens show for `CCOc1ccc(NC(=S)NCc2ccc3[nH]c(C)cc3c2)cc1`?
Apoferritin bind: -8%; Glioma ERSR ind: 4%; 12-LOX inh: 10µM*; Chronic BCR inh: -11%

Results for Cc1cc(=O)n(Cc2ccccc2)c(O)c1C#N ?
Apoferritin bind: -7%; Glioma ERSR ind: -2%; 12-LOX inh: 18µM*; Chronic BCR inh: 1%

How did Cc1[nH]c(=S)c(C#N)c(C)c1C(=O)Nc1ccccc1 do in these assays?
Apoferritin bind: -1%; Glioma ERSR ind: -3%; 12-LOX inh: 25µM*; Chronic BCR inh: 2%

What do the screens show for `Cc1cccc[n+]1CCCCCCCCCC[n+]1ccccc1C`?
Apoferritin bind: -5%; Glioma ERSR ind: -2%; 12-LOX inh: 14µM*!; Chronic BCR inh: 1%

How did CCOC(=O)C1=C(CN2CCN(C(=O)OCC)CC2)NC(=O)NC1c1ccc(OC)c(COC)c1 (configuration not stated) do in these assays?
12-LOX inh: 15%

What do the screens show for `CC1(C)CCCC(C)(C#CCN2CCN(C(c3ccccc3)c3ccccc3)CC2)O1` (configuration not stated)?
12-LOX inh: 10µM*

How did CC(=O)C1=C(O)C(=O)N(CCc2c[nH]c3ccccc23)C1c1ccccc1 (configuration not stated) do in these assays?
Apoferritin bind: -3%; Glioma ERSR ind: -5%; 12-LOX inh: inconclusive; Chronic BCR inh: -2%

Results for CC(C(=O)Nc1ccc(F)cc1)n1nnc2sc(-c3ccccc3)cc2c1=O (configuration not stated) ?
12-LOX inh: 32µM*

Results for O=C1/C(=C\c2cccs2)Sc2ccccc21 ?
12-LOX inh: -11%

Results for COc1cc(NC(=O)N2CCNC2=O)cc(C(=O)Nc2cccc(C(F)(F)F)c2)c1 ?
Apoferritin bind: -17%; Glioma ERSR ind: -6%; 12-LOX inh: -18%; Chronic BCR inh: 18µM*

What do the screens show for `Cc1ccc(C(=O)N2CCC3(CC2)NC(=O)N(c2ccccc2)N3)cc1F`?
12-LOX inh: 4µM*

Results for S=C(NCc1ccco1)Nc1cc(-c2ccccc2)[nH]n1 ?
Apoferritin bind: inconclusive; Glioma ERSR ind: 4%; 12-LOX inh: 5µM*; Chronic BCR inh: inconclusive

How did c1ccc2c(c1)[nH]c1c(N3CCN(C4CCCCC4)CC3)ncnc12 do in these assays?
Apoferritin bind: 6.3µM*; Glioma ERSR ind: -1%; 12-LOX inh: -15%; Chronic BCR inh: 0%

What do the screens show for `CCCCCCCCCCCCCCCC(O)C[N+](C)(C)CCO` (configuration not stated)?
Glioma ERSR ind: -9%; 12-LOX inh: 16µM*

Results for O=S(=O)(c1ccc(Br)cc1)N1CCN(Cc2ccco2)CC1 ?
Apoferritin bind: -5%; Glioma ERSR ind: -4%; 12-LOX inh: -5%; Chronic BCR inh: inconclusive

Results for O=C(O)CSCc1ccc(Cl)cc1Cl ?
12-LOX inh: 17%

Results for Cn1c(=O)[nH]c(=O)c2c1nc(SCC(=O)Nc1ccccc1)n2Cc1ccccc1Cl ?
12-LOX inh: -26%

What do the screens show for `CN1c2cc(C(=O)NCc3ccc(F)cc3F)ccc2C(=O)N2CCCCC21` (configuration not stated)?
12-LOX inh: 38%

How did O=C1S/C(=C\c2ccc(N3CCOCC3)o2)C(=O)N1Cc1c(F)cccc1Cl do in these assays?
Apoferritin bind: -13%; Glioma ERSR ind: -3%; 12-LOX inh: 32µM*; Chronic BCR inh: 12%

How did C=C(C)CNC(=S)NNC(=O)CCn1c2ccc(Cl)cc2c2cc(Cl)ccc21 do in these assays?
Apoferritin bind: -8%; Glioma ERSR ind: -1%; 12-LOX inh: 32µM*; Chronic BCR inh: inconclusive

What do the screens show for `Cc1ccc(F)cc1NC(=O)Cc1nc(-c2cccs2)oc1C`?
12-LOX inh: 8%

Results for COc1ccc(Nc2cc3n(c(=O)n2)CCc2cc(OC)c(OC)cc2-3)c(C)c1 ?
Apoferritin bind: -13%; Glioma ERSR ind: -2%; 12-LOX inh: inconclusive; Chronic BCR inh: 18µM*

Results for CN1/C(=C\C(=O)CN2CCN(C(c3ccccc3)c3ccccc3)CC2)C(C)(C)c2ccccc21 ?
12-LOX inh: 10µM*
